The text below walks through data of PubChem BioAssay (EPA / NIEHS).

The source made the active and inactive calls. The calls were made as follows: active = hit-call score of the fitted dose curve at least 0.9, where 1 is the maximum; inactive = score below 0.9.

A short description of the experiment: ATG_Ets_CIS: Attagene CIS-FACTORIAL HepG2 Assay for human Erythroblast Transformation Specific (ETS) (AID 2282941). As to conditions: HepG2 ETS cis-reporter transcription, actives raise or lower the signal. The protocol: ATG_CIS is a cell-based, multiplexed-readout assay that uses HepG2, a human liver cell line, with measurements taken at 24 hours after chemical dosing in a 24-well plate.ATG_Ets_CIS is one of 52 assay component(s) measured or calculated from the ATG_CIS assay. It is designed to make measurements of mRNA induction, a form of inducible reporter, as detected with fluorescence intensity signals by Reverse transcription polymerase chain reaction (RT-PCR) and Capillary electrophoresis technology.Data from the assay component ATG_Ets_CIS was analyzed into 1 assay endpoint. This assay endpoint, ATG_Ets_CIS, was analyzed with bidirectional fitting relative to DMSO as the negative control and baseline of activity. Using a type of inducible reporter, measures of mRNA for gain or loss-of-signal activity can be used to understand the reporter gene at the transcription factor-level as they relate to the gene ETS1. Furthermore, this assay endpoint can be referred to as a primary readout, because this assay has produced multiple assay endpoints where this one serves a reporter gene function. To generalize the intended target to other relatable targets, this assay endpoint is annotated to the dna binding intended target family, where the subfamily is winged helix-turn-helix.
Human liver HepG2 cells are transiently transfected with multiple reporter transcription units (MRTUs) in 6-well plates using FuGene 6 reagent (Roche; 3 ml FuGene/1 mg DNA). The MRTU constructs are regulated by a cis-regulating element (promoter). […] A major difference between the CIS and TRANS system is that in CIS activities of endogenous TFs are measured, whereas the TRANS assay evaluates changes in activities of exogenous, chimeric NR-Gal4 proteins. […] At the end of 24 hour incubation, total RNA was isolated using TriZol reagent (Invitrogen). The isolated RNA is then reverse-transcribed using oligo(dT) primer and Mo-MLV reverse transcriptase (Invitrogen) with DNAse I (Ambion) treatment for 30 min. The one-tenth of the produced cDNA was amplified by PCR using Taq DNA polymerase (Invitrogen) and two reporter sequence-specific primers. The PCR products were fluorescently labeled by primer extension with 6-arboxyfluorescein (6-FAM) 5'-labeled reporter sequence-specific primer (2 min at 95 C, 20 s at 68 C and 10 min at 72 C) and these products were digested with 5U of HpaI (New England Biolabs) for 2h at 37 C. The fragments were purified using Qiaquick PCR columns (Qiagen), analyzed on an ABI 3130xL genetic analyzer (Applied Biosystems) with peak positions identified by using a set of X-rhodamine (ROX)-labeled MapMarker1000 molecular weight standards (BioVentures). The raw capillary electrophoresis data was processed using Attagraph software (Attagene).
For `O=S(=O)(O)OOS(=O)(=O)O`, the call was inactive.

As for `CCC[N+](=O)[O-]`, the compound was classed as inactive.

In the case of `CCC(C)c1cc(C(C)(C)C)cc(-n2nc3ccccc3n2)c1O` (stereo not given), the result was inactive.

As to `CC1(C)[C@H](C(=O)O[C@H](C#N)c2cccc(Oc3ccccc3)c2)[C@@H]1C=C(Br)Br`, the outcome was inactive.

Regarding `Cc1ccc(C)c2ccccc12`, the compound was called inactive.

On to `Nc1ccccc1C(=O)OCCc1ccccc1`, for which the compound was classed as inactive.

With `CNC(=N[N+](=O)[O-])NCC1CCOC1` (stereo not given), the call was inactive.

For the compound `O=[N+]([O-])c1cc(C(F)(F)F)c(Cl)c([N+](=O)[O-])c1Cl`, the result was inactive.

In the case of `COCC(=O)N(c1c(C)cccc1C)N1CCOC1=O`, the compound was called inactive.

As for `COc1cc(OC)nc(Oc2cccc(Oc3nc(OC)cc(OC)n3)c2C(=O)O)n1`, the call was inactive.

On to `C=COCCCl`, for which the call was inactive.

Take `[Cl-].[Cl-].[Cl-].[Yb+3]`: the compound was classed as inactive.

With `N#Cc1cc(I)c(O)c(I)c1`, the compound was classed as inactive.

`CCCCCc1cc(O)cc(O)c1`: the result was inactive.

In the case of `CC1(C)C(=O)NC(=O)NC1=O`, the result was inactive.

Take `[N-]=[N+]=CC(=O)OC[C@H](N)C(=O)O`: the compound was classed as inactive.

Regarding `CN(C)N`, the compound was classed as inactive.

With `Nc1ccccc1C(=O)Oc1ccc2ccccc2c1`, the half-maximal activity concentration (AC50) is 75.7 µM (active).

On to `N#Cc1cccc(C#N)c1`, for which the outcome was inactive.

For `Nc1c(Cl)c(Cl)c(Cl)c(Cl)c1Cl`, the compound was called inactive.

As for `COC(C)(C)CCC[C@H](C)C/C=C/C(C)=C/C(=O)OC(C)C`, the compound was classed as inactive.

For `CC(C)(C)C(O)C(Oc1ccc(-c2ccccc2)cc1)n1cncn1` (stereo not given), the compound was classed as inactive.

Consider `Cc1ccc(OP(=O)(Oc2ccc(C)cc2)Oc2ccc(C)cc2)cc1` (tested in a mixture with another compound), for which the outcome was inactive.

Consider `CCC(C)(C)O`, for which the compound was called inactive.

`COC(=O)c1ccccc1S(=O)(=O)NC(=O)Nc1nc(C)cc(C)n1`: the result was inactive.

As for `O=C(CCN1CC1)OCC(CO)(COC(=O)CCN1CC1)COC(=O)CCN1CC1`, the compound was classed as inactive.

Turning to `ClCC(Cl)Cl`, the outcome was inactive.

For the compound `CN(C)C(=O)C(c1ccccc1)c1ccccc1`, the compound was classed as inactive.

For `C[N+](=O)[O-]`, the call was inactive.

With `O=C(O)CCCc1ccc(N(CCCl)CCCl)cc1`, the compound was classed as inactive.

On to `CSc1nc(N=[N+]=[N-])nc(NC(C)C)n1`, for which the call was inactive.

Turning to `O=S(=O)(c1ccccc1)c1ccccc1`, the call was inactive.

For the compound `NNc1ccccc1`, the compound was classed as inactive.

As to `CC1(C)CC(=O)CC(C)(C)N1[O]`, the compound was classed as inactive.

For the compound `CNC(=O)Oc1cc(C)c(SC)c(C)c1`, the outcome was inactive.

Regarding `CCCCCCCCCCCC#N`, the call was inactive.

Consider `O=C1C=CC(=O)C=C1`, for which the outcome was inactive.

Regarding `CN1C[C@H](C(=O)N[C@]2(C)O[C@@]3(O)[C@@H]4CCCN4C(=O)[C@H](Cc4ccccc4)N3C2=O)C=C2c3cccc4[nH]cc(c34)C[C@H]21`, the compound was classed as inactive.

As for `[Cl][Sb]([Cl])[Cl]`, the call was inactive.

Turning to `ClC1=C(Cl)[C@]2(Cl)[C@@H]3[C@@H](Cl)[C@H](Cl)C[C@@H]3[C@@]1(Cl)C2(Cl)Cl`, the compound was classed as inactive.

The term AC50 denotes the concentration at which the activity in the assay is half-maximal.
